Hits are enriched below; roughly 7.5% of the tested compounds scored in any of these assays.
Rab9 promoter act: qHTS Assay for Rab9 Promoter Activators; Huh7 Rab9 promoter-luciferase reporter, luminescence, 24 h; Potency, µM (top dose mostly 9.22 µM), for the others: at the top dose activation, negative = inhibition, hits mostly activators; 320,000 tested, 2.8% active; AID 485297, 2010; also: % of control where 0% means no effect; nearly all actives have a fitted effect of over 60% in size
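Luminescence read-out: Huh7 cells stably expressing Rab9-luciferase, treated 24 h with compound at 37 °C, then lysed with luciferase reagent for 10 min at ambient before reading.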
ELG1 genotoxic: qHTS screen for small molecules that induce genotoxicity in human embryonic kidney (HEK293T) cells expressing luciferase-tagged ELG1; HEK293T ELG1-luciferase reporter, luminescence, 16 h; 330,000 tested, 1.3% active; Potency, µM (doses to about 46 µM), inactives show at the highest dose activity change, positive = activation, actives largely listed as activators; also: % of control where 0% means no effect; nearly all actives have a fitted effect of over 60% in size
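HEK293T cells expressing luciferase-tagged ELG1 were treated with compound or DMSO for 16 hr at 37°C. Luciferase activity was then read after 30 min with ONE-Glo at room temperature; rising signal flags genetic stress.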
NPC1 prom act: qHTS Assay for NPC1 Promoter Activators | Potency, µM (titrated, usually from 9.22 µM), inactives show at the highest dose activation, hits mostly activators | Huh7 NPC1 promoter luciferase reporter, 24 h | 320,000 tested, 2.4% active; also: % of control where 0% means no effect; nearly all actives have a fitted effect of over 60% in size
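Luminescence read-out of NPC1 promoter-driven luciferase in stably transfected Huh7 cells; compounds delivered in DMSO and left 24 h at 37C, 5% CO2, qHTS titration format.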
SMN2 splice enh: qHTS Assay for Enhancers of SMN2 Splice Variant Expression; HEK293 SMN2-luciferase splicing reporter, luminescence, 30-36 h; Potency, µM (top dose mostly 46.1 µM), for inactives: top-dose activity change, positive = activation, actives largely listed as activators; 210,000 tested, 2.8% active; also: % of control where 0% means no effect; nearly all actives have a fitted effect of over 55% in size
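qHTS luciferase splicing reporter: luminescence rises when SMN2 exon 7 is included in transfected HEK293 cells. Compound exposure lasted 30-36 h at 37C, with 4.5 mM final sodium butyrate as control, followed by a ONE-Glo read.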
FLuc modulator: qHTS profiling assay for firefly luciferase inhibitor/activator using purifed enzyme and Km concentrations of substrates (counterscreen for miR-21 project) | Luciferin 4-monooxygenase (Photinus pyralis), P08659 | purified FLuc, Km substrates, luminescence inhibition | Potency, µM (top dose mostly 57.5 µM), for the others: at the highest dose activity change, negative = inhibition, hits mostly inhibitors | 360,000 tested, 6.9% active | AID 588342, 2011;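 also: plate controls were vehicle for no effect and reference inhibitor for full effect; nearly all actives have a fitted effect of over 55% in size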
Target sequence (P08659 whole entry, looked up): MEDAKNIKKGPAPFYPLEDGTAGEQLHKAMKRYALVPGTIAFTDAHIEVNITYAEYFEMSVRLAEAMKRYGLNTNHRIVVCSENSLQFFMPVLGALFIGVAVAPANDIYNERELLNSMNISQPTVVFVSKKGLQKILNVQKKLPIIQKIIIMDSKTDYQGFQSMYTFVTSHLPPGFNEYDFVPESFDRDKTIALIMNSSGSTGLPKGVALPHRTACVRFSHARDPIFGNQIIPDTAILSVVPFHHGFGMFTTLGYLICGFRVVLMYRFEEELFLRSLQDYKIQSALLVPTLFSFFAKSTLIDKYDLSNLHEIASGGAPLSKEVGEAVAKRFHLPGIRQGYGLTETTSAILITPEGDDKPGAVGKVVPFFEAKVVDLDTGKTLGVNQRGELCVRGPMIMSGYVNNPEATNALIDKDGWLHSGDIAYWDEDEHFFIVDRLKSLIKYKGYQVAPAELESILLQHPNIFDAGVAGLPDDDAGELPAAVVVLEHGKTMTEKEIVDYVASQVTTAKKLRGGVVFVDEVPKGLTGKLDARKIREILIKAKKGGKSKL
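Purified P. pyralis luciferase (10nM final) with 10uM D-luciferin and 10uM ATP (Km levels) in 50mM Tris acetate pH 7.5, 10mM Mg acetate, 0.01% Tween-20, 0.05% BSA; qHTS 6-point titration, ~60 µM downward; luminescence read.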
An asterisk follows results filed as active; ? = inconclusive; . = no result given; [ ] = another dose, or the depositor's remark. Calls follow the shape of the dose curve; as a rule, active = well fitted curve in the direction sought with a large enough effect; inconclusive = small, poorly fitted or top-dose-only effect, or another doubt; inactive = no such curve, though single readings can be large; an effect the other way counts as inactive or inconclusive. Potency is read from the fitted curve at half-maximal effect.

SMILES | Rab9 promoter act | ELG1 genotoxic | NPC1 prom act | SMN2 splice enh | FLuc modulator
O=C(Nc1ccc(CN2CCCCC2)cc1)c1sc2ccccc2c1Cl | 15% | 13% | 25% | . | 13µM*
CC(C)(C)c1ccc(OCC(O)CSc2ncn[nH]2)cc1 (centres undefined) | ? | ? | ? | ? | 2.1µM*
COc1cccc(-c2nc3ccccc3s2)c1O | ? | 1.5µM* | ? | 7.1µM* | 0.34µM*
Cc1nc2ccc(NC(=O)c3ccc(Br)o3)cc2s1 | 2.5µM* | -3% | 2.8µM* | 11µM* | 15µM*
Cc1ccc(OCCSc2nc3ccc(NC(=O)c4cccs4)cc3s2)cc1 | . | . | . | . | -6%
Cc1ccn2cc(-c3ccc(NC(=O)c4ccco4)cc3)nc2c1 | 1.4µM* | ? | 3.2µM* | 4.5µM* | 3.4µM*
OCC1O[C@H](O[C@H]2C(O)C(O)C(O)O[C@@H]2CO)C(O)C(O)C1O (some centres undefined) | . | . | . | -2% | .
Cc1cc(S(=O)(=O)N2CCCOC2CNC(=O)C(=O)NCc2cccs2)ccc1F (centres undefined) | -9% | -6% | 3% | . | 6%
Cc1ccc2nc(NC(=O)CCCc3nc4ccccc4s3)sc2c1 | -19% | ? | -20% | 23% | 17µM*
O=C(NNC(=S)Nc1ccccc1Cl)c1ccccc1 | 1.6µM* | ? | 2.5µM* | . | 13µM*
COc1ccc(/C=N/NC(=O)c2ccc(NC(=O)c3cccc([N+](=O)[O-])c3)cc2)c(OC)c1 | 8% | -3% | 2% | 3% | -8%
Cc1c(CN2CCC(CO)(Cc3cccc(C(F)(F)F)c3)CC2)c2ccccc2n1C | 3% | -4% | 0% | . | -1%
ClC(=Nc1cccc2ccccc12)N(c1ccccc1)c1ccccc1 | . | . | . | 4%[9.22 µM] | .
NC(=O)C1CCN(C(c2ccccc2Cl)c2nnnn2Cc2ccc3c(c2)OCO3)CC1 (centres undefined) | -5% | 1% | 1% | -16% | 5%
Cc1cccc(Nc2nnc(SCC3CCCCO3)s2)c1 (centres undefined) | 2.8µM* | 12% | 4µM* | 20µM* | 5.4µM*
COc1ccc(CCNC(=S)c2ccccc2)cc1OC | -17% | -7% | -11% | . | 1%
COc1ccc(C(=O)Nc2nc3ccc(OC)cc3s2)cc1 | ? | ? | 2.5µM* | . | 1.7µM*
COc1ccccc1NC(=O)CSc1nnc(-c2ccccc2C)o1 | . | . | . | . | -16%
Cc1ccccc1/C=N/NC(=O)CSc1nc2ccccc2o1 | -3% | ? | -2% | ? | 2%
N/C(=N\OC(=O)c1ccc2ccccc2c1)c1ccccc1Cl | 4µM* | 23µM* | 3.2µM* | . | 1.9µM*
O=C(N/N=C/c1cccc(Oc2ccccc2)c1)c1ccncc1 | 14% | -3% | 1% | ? | ?
Cc1ccc(-n2ncc3c(NCc4ccccc4)ncnc32)cc1C | . | . | . | . | 21µM*
COc1ccc(/C(N)=N/OC(=O)Cc2ccccc2OC)cc1 | 1% | 2% | 15% | -10% | ?
COc1ccc(NC(=O)c2ccccc2NS(C)(=O)=O)cc1OC | -5% | -3% | -5% | -4% | 17µM*
COc1cc(C)ccc1OCCOc1ccccc1Cl | ? | ? | ? | 5% | 19µM*
SMILES | Rab9 promoter act | ELG1 genotoxic | NPC1 prom act | SMN2 splice enh | FLuc modulator
Cc1nc(NC(=O)c2ccco2)sc1C(=O)O | 0% | 4% | 1% | . | 11µM*
O=C(NN=C1CCCCC1)c1ccccc1-n1cccc1 | 3% | -3% | -4% | . | 3%
COc1ccc(/C=C/C(=O)c2ccc[nH]2)c(OC)c1OC | ? | ? | ? | ? | 8.5µM*
COc1ccc(/C(N)=N/OC(=O)CCC2CCCC2)cc1OC | 2% | 9% | -7% | . | ?
Cc1ccc2oc(-c3cccc(NC(=O)c4ccc(Br)o4)c3C)nc2c1 | -3% | 25% | 10% | -19% | 7.6µM*
O=C(Nc1ncccc1Cl)C1COc2ccccc2O1 (centres undefined) | 9% | ? | -2% | -15% | 17µM*
O=C(Cc1ccccc1)Nc1nc(=O)c2ccccc2s1 | . | 4% | -2% | 1% | 5%
Cn1ccnc1SCC(=O)Nc1ccc(Oc2ccccc2)cc1 | 11% | ? | ? | -7% | 13µM*
